From PubChem
Shown are actives, neighbours in structure and some others; about 7.9% of the full set was active somewhere.
HCV inhibitor: qHTS Assay for Inhibitors of Hepatitis C Virus (HCV); hit rate 3.4% among 340,000; Potency, µM (series often up to 41.8 µM), most hits filed as inhibitors; Huh7.5.1 HCVcc-Cre infection, luciferase reporter, 44 h; active = well fitted inhibition curve with a large enough effect; inconclusive = small, poorly fitted or top-dose-only effect, or another doubt; inactive = no such curve, though single readings can be large or run the other way
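A cell-based infection assay in which seeded cells (1,000 per well) receive test compound after 4 h, are inoculated with HCVcc-Cre at approximately 0.5 moi, and are incubated 44 h before luminescence detection.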
MARV entry inh: qHTS for inhibitors of binding or entry into cells for Marburg Virus; Potency, µM (series often up to 37.8 µM), actives largely listed as inhibitors; AID 540276, 2011; Marburg virus pseudotyped entry inhibition, cell reporter; hit rate 1.8% among 300,000; calls by dose curve; tested in HEK293 cells
FMDV antiviral: High Throughput Screening for Foot and Mouth Disease Virus Antivirals; AID 1159524, 2015; hit rate 1.2% among 410,000; Potency, µM (series often up to 57.9 µM), hits mostly inhibitors; FMDV antiviral cell-based qHTS; calls by dose curve; tested in HEK293T cells; note: read-out not given here; nearly all actives have a fitted effect of over 45% in size
LASV entry inh: qHTS for Inhibitors of binding or entry into cells for Lassa Virus. Lassa virus pseudotype entry inhibition, cell reporter. AID 540256, 2011. hit rate 1.2% among 300,000. Potency, µM (doses to about 37.9 µM), actives largely listed as inhibitors; calls by dose curve; tested in HEK293 cells; note: nearly all actives have a fitted effect of over 50% in size
HCMV antiviral: qHTS Assay for inhibitors of the human cytomegalovirus (HCMV) | hit rate 4.5% among 410,000 | HFF cells, HCMV-luciferase reporter, 72 h; stronger effect = lower value | activity change, negative = inhibition, % at 57.5 µM | AID 1259415, 2018; in the data active = activity change below about -60%; inconclusive = no clear call, values can overlap the other calls; inactive = above about -39%
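HFF cells seeded 16 h at 37C, treated with compounds, infected with luciferase-reporter HCMV at MOI 1 PFU/cell; luciferase read at 72 h post infection, normalized to buffer-only and Salinomycin controls.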
Of the large screens only hits and unclear results are named; the others gave an inactive call.

Cc1ccc(NS(=O)(=O)c2cccc(C(=O)NCC3CCCO3)c2)cc1 (stereo not given)	HCV inhibitor inconclusive, MARV entry inh inconclusive, LASV entry inh 10µM
Cc1cc(C)n(C(C)CC(=O)NCc2ccccc2C)n1 (stereo not given)	none (no result: HCV inhibitor, MARV entry inh)
COc1ccc(C)cc1-n1c(=O)c2ccccc2c2ccccc2c1=O	FMDV antiviral 25.1µM, HCMV antiviral inconclusive
CN(Cc1ccccc1)S(=O)(=O)c1ccc2[nH]cc(C(=O)NCC3CCCO3)c(=O)c2c1 (stereo not given)	FMDV antiviral inconclusive, HCMV antiviral -107.1 (no result: HCV inhibitor)
CC(C)n1c(=S)[nH]c2ccccc2c1=O	HCMV antiviral inconclusive
COc1cc(OC)c(Nc2nc3ccc(C)cc3n3nnnc23)cc1Cl	none (no result: HCV inhibitor, MARV entry inh)
Cc1ccc(CNC(=O)c2cc(-c3ccc(Cl)cc3)on2)cc1	none (no result: HCV inhibitor)
N#CC(=C1CCCC1)c1nc(-c2ccccc2O)cs1	HCV inhibitor inconclusive, MARV entry inh inconclusive, LASV entry inh 10µM (no result: HCMV antiviral)
COc1ccc(CN2CCc3nnc(CCc4ccccc4)n3CC2)c(OC)c1C	none (no result: HCV inhibitor, MARV entry inh, LASV entry inh, HCMV antiviral)
COc1ccc(N(Cc2ccccc2)S(=O)(=O)c2cccc(C(=O)NCC3CCCO3)c2)cc1 (stereo not given)	HCV inhibitor inconclusive, LASV entry inh 3.16µM
CCSc1ncc(Cl)c(C(=O)Nc2ccc(S(N)(=O)=O)cc2)n1	MARV entry inh inconclusive, HCMV antiviral -85.3
CCCc1nc2oc3c(Cl)ncnc3c2c2c1CCCC2	FMDV antiviral 14.1µM
Cc1ccc(Cn2c(=O)c3c(nc4n3CCN4c3cc(C)cc(C)c3)n(C)c2=O)cc1	HCMV antiviral inconclusive (no result: HCV inhibitor, MARV entry inh)
Cc1cc(=O)[nH]c(N/N=C/C2=C(N3CCOCC3)C(=C\c3ccc(Cl)cc3)/CC2)n1	HCV inhibitor inconclusive, MARV entry inh inconclusive, FMDV antiviral inconclusive
O=C(NCC1CCCO1)c1cccc(Oc2ccc([N+](=O)[O-])cc2)c1 (stereo not given)	HCV inhibitor inconclusive, FMDV antiviral inconclusive, HCMV antiviral -87.9
CC(C(c1ccc2c(c1)OCO2)c1c(N)n(C)c(=O)n(C)c1=O)[N+](=O)[O-] (stereo not given)	HCMV antiviral -62.8 (no result: MARV entry inh, LASV entry inh)
Cc1cc(C)nc(N/N=C/C2=C(N3CCOCC3)C(=C/c3ccccc3)/CC2)n1	HCV inhibitor inconclusive, MARV entry inh inconclusive, FMDV antiviral 28.2µM, LASV entry inh inconclusive, HCMV antiviral inconclusive
CCCc1nc2oc3c(NCCN(C)C)ncnc3c2c2c1CCCC2	HCV inhibitor inconclusive, MARV entry inh inconclusive, LASV entry inh 16.4µM
CSc1nccc(-c2cc(Cl)c3c(c2)CC(CNC(=O)c2ccc(C)nc2)O3)n1 (stereo not given)	none (no result: HCV inhibitor, MARV entry inh, LASV entry inh, HCMV antiviral)
O=C(O)C[C@H](SCc1ccc(C(=O)O)o1)C(=O)O	none (no result: HCV inhibitor, FMDV antiviral, LASV entry inh, HCMV antiviral)
Clc1ccc(-c2cc(C3CCNCC3)[nH]n2)cc1	HCV inhibitor inconclusive, MARV entry inh inconclusive
CCC1CN(CCNC(=O)c2scc3c2OCCO3)Cc2cc(OC)ccc2O1 (stereo not given)	none (no result: HCV inhibitor, MARV entry inh, LASV entry inh, HCMV antiviral)
O=C(CSc1nccc(=O)[nH]1)N1N=C2/C(=C/c3ccco3)CCCC2C1c1ccco1 (stereo not given)	none
COC(=O)C(Nc1ccccc1Cl)(c1cc(C)c(O)c(C)c1)C(F)(F)F (stereo not given)	HCV inhibitor 14.1µM, MARV entry inh inconclusive, LASV entry inh inconclusive, HCMV antiviral -77.6
Cc1ccc(Cn2c(CO)cnc2SCC(=O)Nc2ccc(C)c(Cl)c2)cc1	none (no result: HCV inhibitor, MARV entry inh)
CN1c2ccccc2Oc2c(c(=O)n(C)c(=O)n2C)C1c1cccc([N+](=O)[O-])c1 (stereo not given)	HCV inhibitor 3.55µM, MARV entry inh inconclusive
Cc1cccc(NC(=O)c2sc3nc(-c4ccccc4)cn3c2C)n1	HCV inhibitor 12.6µM, MARV entry inh inconclusive, LASV entry inh inconclusive, HCMV antiviral inconclusive (no result: FMDV antiviral)
COc1ccccc1-n1c(N)c(C(=O)NC[C@H]2CCCO2)c2nc3ccccc3nc21	none (no result: HCV inhibitor, FMDV antiviral, LASV entry inh, HCMV antiviral)
O=C(Nc1ccc(S(=O)(=O)NC2=NCCCCC2)cc1)c1ccc([N+](=O)[O-])s1	HCV inhibitor inconclusive, MARV entry inh inconclusive, LASV entry inh inconclusive
OCc1cnc(SCc2cccc(F)c2)n1Cc1ccc(F)cc1	HCMV antiviral -71.0 (no result: HCV inhibitor, MARV entry inh)
CC(C)c1nc2oc3c(NCC4CCCO4)ncnc3c2c2c1CCC2 (stereo not given)	HCV inhibitor 11.2µM, MARV entry inh inconclusive, FMDV antiviral inconclusive, LASV entry inh inconclusive
COC(=O)C1=C(c2cc3ccccc3o2)C[C@@H]2CC[C@H]1N2C(=O)N1CCCCC1	HCV inhibitor inconclusive, FMDV antiviral inconclusive (no result: MARV entry inh, LASV entry inh)
COC(=O)C1=C(c2ccc(F)cc2OCc2ccccc2)C[C@@H]2CC[C@H]1N2C(=O)NCCOc1ccccc1Cl	HCV inhibitor inconclusive (no result: MARV entry inh, LASV entry inh)
CC(=O)Nc1ccc(S(=O)(=O)NCC2CCC(C(=O)N3CCCCCC3)CC2)cc1 (stereo not given)	LASV entry inh 3.55µM
Cc1cccc(N2CCN(C(=O)C3CCN(S(=O)(=O)Cc4ccccc4)CC3)CC2)c1C	FMDV antiviral inconclusive (no result: HCV inhibitor)
CC(C)(C)C(=O)CSc1nc2c(c(-c3cccs3)c1C#N)CCC2	HCV inhibitor inconclusive
Cn1cnc(S(=O)(=O)N[C@H]2CC[C@@]34CCCN3C(=O)CCC[C@H]4[C@H]2Cc2ccccc2)c1	none (no result: HCV inhibitor, MARV entry inh, FMDV antiviral, LASV entry inh)
CC(O)(COc1ccccc1)c1ccc2c(c1)CN(Cc1cccc3ncccc13)CCO2 (stereo not given)	none (no result: HCV inhibitor, MARV entry inh, LASV entry inh, HCMV antiviral)
O=C(Nc1ccc(S(=O)(=O)NC2=NCCCCC2)cc1)c1ccc(C(F)(F)F)cc1	HCV inhibitor inconclusive, FMDV antiviral inconclusive, HCMV antiviral -66.9 (no result: MARV entry inh, LASV entry inh)
ON=C(CCc1ccccc1)CCc1ccccc1	LASV entry inh inconclusive, HCMV antiviral -74.8
Nc1nonc1-c1nc2cnccc2n1C1CCCCC1	none (no result: HCV inhibitor, MARV entry inh, FMDV antiviral, HCMV antiviral)
CCCn1c(NC(=O)c2ccccc2)nc2ccccc21	HCV inhibitor inconclusive
Cc1ccc(CC(=O)NCc2nc(-c3cccc(C)c3)no2)cc1	none (no result: HCV inhibitor)
CC(=O)N1CCc2cc(Br)cc(S(=O)(=O)NCCc3ccc(Cl)cc3)c21	none (no result: HCV inhibitor)
COc1ccc(OC)c(CCNC(=O)c2nc(-c3ccc(Cl)cc3)n3c2CCCCC3)c1	FMDV antiviral inconclusive (no result: HCV inhibitor, MARV entry inh)
COc1ccc(-c2cnc(C)o2)cc1S(=O)(=O)Nc1ccc(OC(F)(F)F)cc1	none (no result: HCV inhibitor, MARV entry inh)
Cc1ccc(N2CN=c3s/c(=C\c4cccnc4)c(=O)n3C2)cc1	HCMV antiviral -69.0
COc1ccc(N(CC2CO2)S(=O)(=O)c2ccccc2)cc1 (stereo not given)	HCMV antiviral -61.6
Cc1ccc(CN(C(=O)c2ccccc2F)c2ccccn2)o1	none (no result: HCV inhibitor)
